Screening results deposited in PubChem BioAssay by National Center for Advancing Translational Sciences (NCATS).
Pol iota inh: qHTS for Inhibitors of Polymerase Iota. DNA polymerase iota (Homo sapiens), Q9UNA4. Pol iota fluorescent replication assay, 10 min. Potency, µM (titrated, usually from 115 µM), without a hit: top-dose activity, negative = inhibition, usual class: inhibitors. 1% of 390,000 active. AID 588590, 2011
Target sequence (Q9UNA4 whole entry, looked up): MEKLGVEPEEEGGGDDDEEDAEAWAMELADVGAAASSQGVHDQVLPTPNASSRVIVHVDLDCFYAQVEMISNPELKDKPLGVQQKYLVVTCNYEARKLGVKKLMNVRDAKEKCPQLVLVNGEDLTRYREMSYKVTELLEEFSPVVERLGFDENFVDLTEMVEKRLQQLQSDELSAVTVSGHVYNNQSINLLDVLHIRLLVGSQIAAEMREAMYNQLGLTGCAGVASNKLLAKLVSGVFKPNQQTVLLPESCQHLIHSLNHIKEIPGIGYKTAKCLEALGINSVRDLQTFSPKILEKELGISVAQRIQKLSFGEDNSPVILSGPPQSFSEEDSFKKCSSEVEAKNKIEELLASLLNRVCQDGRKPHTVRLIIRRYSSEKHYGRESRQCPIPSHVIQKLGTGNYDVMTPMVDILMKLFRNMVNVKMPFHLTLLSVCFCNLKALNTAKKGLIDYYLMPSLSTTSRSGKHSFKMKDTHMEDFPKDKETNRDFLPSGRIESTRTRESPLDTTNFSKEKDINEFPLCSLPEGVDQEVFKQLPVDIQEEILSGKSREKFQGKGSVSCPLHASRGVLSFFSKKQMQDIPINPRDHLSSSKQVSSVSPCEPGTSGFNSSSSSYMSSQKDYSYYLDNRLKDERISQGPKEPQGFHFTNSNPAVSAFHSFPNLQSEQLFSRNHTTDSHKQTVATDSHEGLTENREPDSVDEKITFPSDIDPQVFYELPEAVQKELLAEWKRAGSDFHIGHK
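Pol iota at 10 nM preincubated 15 min with compounds at room temperature; reaction started with fluorescent substrate, 50 nM final. Fluorescence read kinetically at 0 and 10 min; buffer-only wells as negative control.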
Pol beta inh: qHTS Assay for Inhibitors of DNA Polymerase Beta; P06746; Pol beta primer extension/strand displacement, fluorescence kinetic; Potency, µM (doses to about 114 µM), for inactives: at the top dose activity change, negative = inhibition, usual class: inhibitors; 1.3% of 340,000 active; AID 485314, 2010; note: % is set by controls: 0 for no effect and ±100 for the full control effect
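Preincubation: enzyme (10 nM) with compound, 15 min, RT. Reaction: substrate added to 50 nM final. Reads: 0 and 10 min. Analysis: normalized, Hill fit.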
POLK inh: qHTS for Inhibitors of Polymerase Kappa. purified Pol kappa, fluorescent DNA synthesis assay, 10 min. Potency, µM (top dose mostly 107 µM), without a hit: at the top dose activity, negative = inhibition, actives largely listed as inhibitors. 0.53% of 400,000 active. AID 588579, 2011; note: % is set by controls: 0 for no effect and ±100 for the full control effect
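Here, compound and 10 nM enzyme are combined for 15 min at room temperature; adding 50 nM substrate (final) starts DNA synthesis, tracked by fluorescence at 0 and 10 min against buffer-only wells.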
WRN helicase inh: qHTS for Inhibitors of WRN Helicase; Bifunctional 3'-5' exonuclease/ATP-dependent helicase WRN (Homo sapiens), Q14191; WRN helicase unwinding, fluorescent forked duplex, kinetic; Potency, µM (titrated, usually from 114 µM), inactives show at the highest dose activity change, negative = inhibition, most hits filed as inhibitors; 0.46% of 360,000 active; AID 651768, 2012; note: % is set by controls: 0 for no effect and ±100 for the full control effect; nearly all actives have a fitted effect of over 55% in size
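WRN at 20 nM final preincubated with compound 15 min at room temperature; reaction started with 100 nM fluorophore/quencher forked duplex oligonucleotide and 2 mM ATP final. Unwinding followed kinetically by red fluorescence (ex 525, em 598 nm).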
FEN1 inhibitor: qHTS Assay for the Inhibitors of Human Flap endonuclease 1 (FEN1); Potency, µM (titrated, usually from 114 µM), without a hit: top-dose activity change, negative = inhibition, most hits filed as inhibitors; Recombinant FEN1 flap cleavage, fluorescence, 15 min; P39748; 0.35% of 390,000 active; AID 588795, 2011; note: % is set by controls: 0 for no effect and ±100 for the full control effect; nearly all actives have a fitted effect of over 65% in size
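Reaction started by adding substrate (50 nM final) to 10 nM enzyme after 15 min room-temperature compound preincubation. Reads at 0 and 15 min, with data normalized and fitted to a four-parameter Hill equation.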
POLH inh: qHTS for Inhibitors of Polymerase Eta. 1.2% of 390,000 active. DNA polymerase eta (Homo sapiens), Q9Y253. Potency, µM (titrated, usually from 114 µM), without a hit: at the top dose activity change, negative = inhibition, actives largely listed as inhibitors. AID 588591, 2011. recombinant Pol eta, fluorescent DNA replication assay; note: % is set by controls: 0 for no effect and ±100 for the full control effect
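Pol eta (10 nM) was preincubated with compounds for 15 min at room temperature, after which fluorescent replication substrate (50 nM final) was added to start the reaction. Fluorescence was read kinetically at 0 and 10 min.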
PGK validate: qHTS for inhibitors of Phosphogylcerate Kinase: Hit Validation Screen; shares compounds with POLK inh; TbPGK coupled GAPDH assay, Kinase-Glo luminescence; Potency, µM (highest dose often 57.5 µM), inactives show top-dose activity change, negative = inhibition, hits mostly inhibitors; 79% of 500 active; AID 686980, 2013; note: % is set by controls: 0 for no effect and ±100 for the full control effect; nearly all actives have a fitted effect of over 65% in size
Pol iota confirm: qHTS for Inhibitors of Polymerase Iota: Confirmatory Assay for Cherry-picked Compounds | Potency, µM, usual class: inhibitors | 77% of 1,500 active | AID 720496, 2013 | shares compounds with POLK inh | Pol iota primer extension, TAMRA/BHQ fluorescence
Active calls of the source: *; ? = inconclusive; . = no result given; [ ] = dose if it differs, or a comment. This is a sample that favours compounds with a hit; in the whole collection about 2.4% have one here. Calls come from the whole dose curve; as a rule, active = well fitted curve in the direction sought with a large enough effect; inconclusive = small, poorly fitted or top-dose-only effect, or another doubt; inactive = no such curve, though single readings can be large; an effect the other way counts as inactive or inconclusive. Potency is the fitted concentration of half-maximal effect.

SMILES	Pol iota inh	Pol beta inh	POLK inh	WRN helicase inh	FEN1 inhibitor	POLH inh	Pol iota confirm	others
O=C(O)c1ccc(N/N=C/c2ccc3c(c2)OCO3)cc1	23.3%	21.5%	-7.6%	-9.2%	7.6%	-11.7%	.	PGK validate=10.3µM*
Cc1cc(=O)[nH]c(N/N=C/c2ccc(OC(=O)c3ccco3)cc2)n1	13.7%	-9.0%	9.0%	?	-33.6%	50.1µM*	?
Cc1cc(=O)oc2cc(NC(=O)COc3ccccc3[N+](=O)[O-])ccc12	?	.	-19.3%	-34.6%[11.6 µM]	13.0%	?	?
c1ccc(-c2ccc(-c3nc(-c4ccccn4)no3)cc2)cc1	6.1%	1.1%	0.2%	-3.3%	-1.3%	-19.3%	.
O=C(CNC(=O)c1ccc(S(=O)(=O)N2CCCCC2)cc1)N/N=C/c1ccco1	?	3.1%	-8.7%	-21.2%[11.6 µM]	-8.1%	-4.3%	11.9*
Cc1ccc(S(=O)(=O)c2c(N)n(CCCN(C)C)c3nc4ccccc4nc23)cc1	-2.9%	0.4%	-6.9%	-3.8%	11.2%	-14.2%	.
COC(=O)CSc1nc2c(c(-c3ccc(O)cc3)c1C#N)CCCC2	-18.9%	-1.5%	-2.9%	-11.0%	-3.2%	-13.2%	.
COc1ccc(-c2nc(C)c(CCNC(=O)c3ccc(F)c(F)c3)s2)cc1	23.4%	-0.6%	-7.9%[60.1 µM]	.	-15.0%	-9.7%	.
O=C(NCc1ccco1)c1ccc(C(F)(F)F)cc1	9.6%	-5.6%	-0.2%	-5.5%	-16.4%	-8.5%	.
COc1ccc(-c2cc3ccccc3oc2=O)cc1NC(=O)c1ccc(Br)o1	?	?	8.0%	-10.1%[11.6 µM]	9.5%	11.2µM*	?
CCn1nc(C)c(CCN(C)C(=O)Nc2cccc(Cl)c2C)c1C	15.9%	9.3%	-7.9%[60.1 µM]	.	-0.2%	-2.7%	.
CCCCNc1cc(NC2CCCCC2)c2c3c(onc13)-c1ccccc1C2=O	?	?	-6.6%	.	4.2%	70.8µM*	59.7*
O=C(Cc1ccc(F)cc1)N(c1ccccc1)C1C=CS(=O)(=O)C1 (centres undefined)	47.2%	35.1%	-0.2%	-0.1%	5.7%	-12.6%	.
COc1ccc2c3c(c(=O)oc2c1)C1O[C@](c2ccsc2)(Cc2ccccc21)O3	.	-23.2%[22.9 µM]	.	.	.	.	.
CN(C)S(=O)(=O)N(CC(=O)Nc1ccc(F)c(F)c1)c1ccccc1	-26.6%[58.9 µM]	?	-20.3%	-11.4%	5.7%	?	.
COc1cccc(C(=O)O/N=C(\N)c2ccccn2)c1	-9.8%	15.6%	-5.7%	2.7%	-1.8%	-1.4%	.	PGK validate=14.6µM*
O=C(COc1ccc(/C=N/NC(=O)c2ccc(O)cc2)cc1)Nc1cccc([N+](=O)[O-])c1	?	10µM*	?	?	?	14.1µM*	?	PGK validate=11.6µM*
CC1CCN(C(=O)Cn2ncc3c4ccccc4n(Cc4ccc(Cl)cc4)c3c2=O)CC1	3.6%	?	-20.9%	.	-3.1%	-15.1%	.
COc1ccc(C(C[N+](=O)[O-])c2c(C)[nH]n(-c3ccccc3)c2=O)cc1 (centres undefined)	1.58µM*	-2.0%	-10.4%	?	?	-12.7%	67*
Oc1ccccc1C=Nc1cccc2ccccc12	62.1%	-1.4%	-8.7%	2.6%	21.0%	-19.4%	.
O=C(CSc1nnc(-c2ccco2)o1)N1CCN(c2ccccc2)CC1	66.9%	?	3.3%	-30.5%	4.0%	-6.4%	.
